# Laboratory results published in PubChem BioAssay (NCI).
# This is part of a sample that, as a whole, favours compounds with a hit. Of some 83,000 tested, about 20% had one in any assay.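 The test compound was applied at a single concentration to cells in 96-well plates for 48 hours, and percent growth was recorded.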 Calls of active or inactive are those of the source. Rule for the calls: active = growth percent below 10; inactive = the rest.
# Tested on: MDA-MB-468 breast
# Experiment: NCI-60 one-dose screen, 48 h (100 = growth as untreated, 0 = no growth, -100 = all killed)
# Details: 10 µM unless noted
row,Compound,growth
1,Cc1cc(-c2ccccc2)cc(C)n1,103% (inactive)
2,CC(=O)OC1/C=C\CC/C=C\C1 (centres undefined),109% (inactive)
3,O=C(NCc1cccnc1)c1ccc([N+](=O)[O-])o1,69.5% (inactive)
4,CC1CC(C)S(=O)(=O)C1 (centres undefined),112% (inactive)
